# TEAD-YAP inh = TEAD-YAP interaction inhibition; HEK-TIYL cells, TEAD-Gal4/YAP UAS-luciferase luminescence; inhibition, % at 9.12 µM; actives 1.4% (n = 640,000); AID 1259422; in the data active = inhibition above about 32%;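 also: 0% = median of test compound wells and 100% = reference inhibitor wells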
# FBW7 activator = human FBW7 E3 ligase activation, primary screen; Q969H0; normalized activity (activation), % at 26.1 µM; actives 0.13% (n = 650,000); AlphaScreen FBW7–phospho-cyclin E peptide binding, activator screen; in the data active = normalized activity above about 1.9%;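 also: purified mutant Fbw7 with reduced substrate affinity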
# GPR151 ag = activates the human receptor GPR151 | Q8TDV0 | PathHunter beta-arrestin GPR151 cells, luminescence | activation, % at 11.2 µM | actives 1% (n = 650,000) | AID 1508602; in the data active = activation above about 4.9%;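 also: 0% = median of compound wells and 100% = cells with positive control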
# Target sequence (Q8TDV0 whole entry, looked up): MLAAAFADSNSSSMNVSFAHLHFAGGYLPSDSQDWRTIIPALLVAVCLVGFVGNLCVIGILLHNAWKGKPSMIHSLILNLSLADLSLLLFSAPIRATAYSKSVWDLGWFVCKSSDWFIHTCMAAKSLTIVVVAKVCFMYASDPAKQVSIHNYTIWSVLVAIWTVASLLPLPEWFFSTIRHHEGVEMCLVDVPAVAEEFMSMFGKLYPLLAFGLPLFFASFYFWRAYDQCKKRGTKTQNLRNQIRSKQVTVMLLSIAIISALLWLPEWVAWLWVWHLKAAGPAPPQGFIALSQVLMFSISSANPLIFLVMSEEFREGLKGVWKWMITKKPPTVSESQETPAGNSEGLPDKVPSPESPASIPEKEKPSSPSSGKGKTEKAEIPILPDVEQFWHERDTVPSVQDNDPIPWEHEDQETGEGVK
# MITF primary = human MITF inhibition, primary screen; AlphaScreen MITF homodimerization, bead proximity signal; inhibition, % at 2.6 µM; O75030; actives 0.91% (n = 650,000); in the data active = inhibition above about 50%;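 also: 0% = vehicle wells with protein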
# The depositor's hits bear a star. Shown are actives, neighbours in structure and some others; about 3.5% of the full set was active somewhere.
SMILES,TEAD-YAP inh,FBW7 activator,GPR151 ag,MITF primary
Cc1nc2ccc(NC(=O)c3ccccc3Cl)cc2c(=O)n1-c1ccc(F)cc1,0.7,0.2,-0.9,2.7
Cc1ccc2nsnc2c1S(=O)(=O)Nc1ccc(I)cc1,54.5*,-0.4,-1.0,7.0
Cc1ccc(S(=O)(=O)Nc2ccccc2C(=O)Nc2nc3ccc(Cl)cc3s2)cc1,1.8,0.1,1.2,-11.3
O=C(Nc1ccc(N2CCOCC2)cc1)c1ccccc1I,-7.5,0.0,2.7,1.4
COc1cccc(/C=N/NC(=O)c2cncc(Br)c2)c1O,79.6*,0.4,-4.9,89.8*
Cc1cccc(-c2cc(C(=O)NCc3ccccc3)c3ccccc3n2)c1,20.5,0.0,-0.5,10.1
COC(=O)CSc1cccc2cccnc12,-3.1,-0.7,-0.2,-10.6
O=C(c1cc2ccccc2o1)c1cnc2ccccn12,39.5*,0.1,-10.5,6.3
CCOC(=O)CSc1ccc(C(=O)OCC)cc1[N+](=O)[O-],9.4,-0.1,-1.5,2.5
O=C(NCc1ccccc1)c1cccc(-c2cccs2)c1,4.5,-0.2,-1.1,28.7
CC1CCCN(C(c2ccncc2)c2nnnn2CCc2ccccc2)C1 (stereo unspecified),10.2,0.2,0.5,7.4
Cc1nc2nc(-c3ccc(Cl)cc3Cl)nn2c(C)c1CCC(=O)O,80.2*,-0.2,0.1,1.8
Cc1ccc(N2CCN(c3ncnc4c3c(-c3ccccc3)cn4-c3ccc(Br)cc3)CC2C)cc1 (stereo unspecified),-4.6,3.7*,-0.6,-3.0
Cc1cccc(N=c2oc3c(C)ncc(CO)c3cc2C(N)=O)c1,-10.8,-0.1,1.4,2.6
COC(=O)c1ccc(/C=C(\CC(=O)O)c2nc3ccccc3s2)cc1,1.7,0.1,0.3,-17.7
CCC(C)Nc1c(-c2ccc(C)cc2)c(=O)c1=O (stereo unspecified),23.6,0.1,-1.9,13.0
c1ccc(-n2cnc3c(NCCN4CCOCC4)nc(Nc4cccnc4)nc32)cc1,33.7*,0.0,0.7,-0.7
CN(C)CCNS(=O)(=O)c1ccc(Sc2nnnn2-c2ccccc2)c([N+](=O)[O-])c1,83.6*,-0.1,0.8,-0.1
COc1ccccc1Nc1nc2nonc2nc1Nc1cccc(Br)c1,21.0,-0.3,0.2,2.4
Cc1ccc(-c2c(NC3CCCC3)c(=O)c2=O)cc1C,32.2*,0.0,0.6,12.4
CC1(C)CC(=O)C2=C(C1)OC(N)=C(C#N)C2c1ccc(F)c(F)c1 (stereo unspecified),-8.0,-0.1,1.0,16.0
NS(=O)(=O)c1cccc(NS(=O)(=O)c2cccc([N+](=O)[O-])c2)c1,-9.3,4.6*,0.8,-2.9
O=C(Nc1ccc(Br)cc1F)c1cc(S(=O)(=O)N2CCc3ccccc32)ccc1F,5.6,0.1,0.9,3.4
CCN(C(=O)Cn1cnc2ccccc21)c1cccc2ccccc12,13.7,0.0,1.0,-0.7
CNC(=O)c1cncnc1Nc1cc(Nc2ccc3c(c2)CC(=O)N3)ncc1C(F)(F)F,25.2,0.0,0.0,2.4
SMILES,TEAD-YAP inh,FBW7 activator,GPR151 ag,MITF primary
COc1ccc(OC)c(C2C(C#N)=C(N)N(N(C)C)C3=C2C(=O)CC(C)(C)C3)c1 (stereo unspecified),5.6,-0.1,0.4,6.1
O=C(CCn1cnc2ccccc2c1=O)N1CCN(Cc2csc(-c3ccccc3)n2)CC1,21.1,-0.1,-0.3,-4.0
CCN1/C(=C/c2ccc3ccccc3[n+]2CC)Sc2ccc(Br)cc21,71.3*,-0.5,1.1,16.1
CNc1nc(-c2ccc3c(c2)CCN3C(C)=O)c(C)s1,-46.6,0.8,1.0,21.7
CCCNC1=C(N(C(C)=O)c2cccc(F)c2)C(=O)c2ccccc2C1=O,93.3*,-0.3,-5.5,6.8
C=CCn1c(SCc2ccc(C(=O)OC)cc2)nc2ccccc2c1=O,-7.8,0.1,0.3,1.0
Cc1cccc2cc(CN(Cc3ccco3)C(=O)C3CCCO3)c(=O)[nH]c12 (stereo unspecified),6.2,0.1,0.8,-3.3
Cc1nc2ccccn2c1C(=O)N/N=C/c1c(O)ccc2ccccc12,71.2*,-1.3,-1.4,30.0
N.N.N.N.N.N.N.N.N.N.N.N.N.N.O.O.[Cl-].[Cl-].[Cl-].[Cl-].[Cl-].[Cl-].[Ru+2].[Ru+2].[Ru+2],40.8*,0.6,0.4,46.9
COc1ccc(CN2CCN3C(=O)[C@H](CC(C)C)NC(=O)[C@H]3C2)cc1,7.2,0.0,0.6,1.4
O=C(Nc1ccc(CN2CCOCC2)cc1)c1cnn2ccccc12,91.3*,-0.2,-4.2,7.0
CC(C)NC1CCC(Nc2cc(Nc3ccccc3C(N)=O)c(C(F)(F)F)cn2)CC1 (stereo unspecified),94.2*,0.2,-2.2,8.8
Cn1c(Nc2nccc(NCc3ccccc3)n2)nc2ccccc21,27.5,0.1,-0.3,-4.2
CCn1cc(C(=O)N2C[C@H](C(=O)OC)[C@@H](c3ccc(F)cc3)C2)cn1,-0.8,0.0,-0.3,-8.4
CCCNC(=O)Cn1cnc2sc(C(=O)NCCCOC)c(C)c2c1=O,-3.4,3.2*,-2.0,-1.1
CNC(=O)/C(C#N)=C/c1c(Oc2cc(C)cc(C)c2)nc2ccccn2c1=O,32.1*,-0.1,-6.2,18.4
COc1cccc(/C=N/NC(=O)c2ccncc2)c1O,6.2,-1.4,1.4,61.0*
Cc1cc(OCC(=O)N/N=C/c2cccs2)ccc1Cl,-2.2,-0.1,-0.2,-4.9
CCOC(=O)c1c(C)[nH]c(NC(=O)Nc2ccc(F)cc2)c1C,1.9,0.0,-0.5,-3.8
CC(C)(C)C(=O)N1CCC[C@@H](Cn2nc(-c3cccs3)ccc2=O)C1,66.1*,0.2,0.1,11.5
CS(=O)(=O)N1CCN(c2ccccc2NC(=O)c2ccc([N+](=O)[O-])o2)CC1,4.5,-0.2,-0.8,4.6
CCOC(=O)c1c(C)[nH]c(-c2csc(N)n2)c1C,32.3*,0.0,0.8,5.7
COc1cc(Nc2nc(NCCN3CCOCC3)c3ncn(-c4ccsc4)c3n2)cc(OC)c1OC,48.9*,0.0,0.8,-8.5
O=C(/C=C/c1ccc(Cl)cc1)Nc1ccc(I)cc1,-7.5,0.0,-0.3,-1.4
Cc1ccnc(NC(=O)/C=C/c2cccs2)c1,55.1*,0.8,-6.3,16.5
SMILES,TEAD-YAP inh,FBW7 activator,GPR151 ag,MITF primary
CNC(=O)c1ccccc1Nc1cc(NC(=O)Cc2ccc3c(c2)OCO3)ncc1C(F)(F)F,75.1*,0.1,-0.1,12.2
O=C(Cn1cnc2ccccc21)N1CCN(Cc2csc(-c3ccccc3)n2)CC1,45.9*,-0.1,1.5,20.9
CC(=O)Nc1ccccc1NC(=O)CN(C)S(=O)(=O)c1ccc(C)cc1,0.6,0.3,-1.5,18.7
CNC(=O)c1ccccc1Nc1cc(Nc2ccc(C(=O)N3CCOCC3)cn2)ncc1C(F)(F)F,85.8*,-0.1,-0.7,-4.4
COc1ccc(OCC(=O)Nc2ccc(-c3cc4ccccc4oc3=O)c(C)c2)cc1,14.8,0.4,-0.8,3.7
Cc1cc(C)nc(NS(=O)(=O)c2ccc(NC(=O)C3C4C=CC(C4)C3C(=O)O)cc2)n1 (stereo unspecified),-3.2,1.3,0.5,7.2
Nc1cc[n+](CC(=O)c2ccc3c(c2)OCCO3)cc1,49.3*,-0.1,-0.1,-0.5
O=C(CCc1ccc(S(=O)(=O)N2CCOCC2)cc1)N/N=C/c1ccc(O)c(O)c1O,4.7,-0.9,-0.6,54.1*
COc1ccc(C(=O)NCc2ccc(S(N)(=O)=O)cc2)cc1OC,-0.1,2.4*,0.5,12.4
COc1cccc(C(c2sc3nc(C)nn3c2O)N2CCC(C(N)=O)CC2)c1 (stereo unspecified),5.9,0.2,0.4,-0.8

# Assay outcomes (PubChem BioAssay)
